From PubChem BioAssay (NCATS)
Several values for one entry are separate records, joined by “and”; a condition that tells them apart may be missing. Equal entries are not always repeated. Results filed as inconclusive are left out. The source holds several records for some structures; these can differ, active in one and inactive in another. Activity calls are given as the source filed them. Calls follow the shape of the dose curve; as a rule, active = well fitted inhibition curve with a large enough effect; inconclusive = small, poorly fitted or top-dose-only effect; inactive = flat fitted curve, though single readings scatter.

What was measured:
P93_24 = assay: qHTS profiling for inhibitors of Plasmodium falciparum proliferation (AID 504749); also: potency is read from the fitted curve at half-maximal effect; details: P. falciparum in erythrocytes, SYBR Green DNA, 72 h; series mostly up to 28.7 µM
Procedure, shortened: (§1)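 Infected RBCs, 0.3% parasitemia/2.5% Hct final; cpd 72 h, 37 C, 5% CO2; lysis buffer with saponin/triton/SYBR Green I, o/n RT dark; FI 485/535; norm. to artemisinin (0.29 uM) and DMSO.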

P94_40 = assay: as above; details: P. falciparum in erythrocytes, SYBR Green DNA, 72 h; series mostly up to 28.7 µM
Procedure, shortened: as §1

PAD = assay: as above; details: P. falciparum in erythrocytes, SYBR Green DNA, 72 h; series mostly up to 28.7 µM
Procedure, shortened: as §1

PC15 = assay: as above; details: P. falciparum in erythrocytes, SYBR Green DNA, 72 h; series mostly up to 28.7 µM
Procedure, shortened: as §1

PC26 = assay: as above; details: P. falciparum in erythrocytes, SYBR Green DNA, 72 h; series mostly up to 28.7 µM
Procedure, shortened: as §1

PC49 = assay: as above; details: P. falciparum in erythrocytes, SYBR Green DNA, 72 h; series mostly up to 28.7 µM
Procedure, shortened: as §1

SC27B = assay: as above; details: P. falciparum in erythrocytes, SYBR Green DNA, 72 h; series mostly up to 28.7 µM
Procedure, shortened: as §1

TAB113 = assay: as above; details: P. falciparum in erythrocytes, SYBR Green DNA, 72 h; series mostly up to 28.7 µM
Procedure, shortened: as §1

TAB165 = assay: as above; details: P. falciparum in erythrocytes, SYBR Green DNA, 72 h; series mostly up to 28.7 µM
Procedure, shortened: as §1

W2 = assay: as above; details: P. falciparum in erythrocytes, SYBR Green DNA, 72 h; series mostly up to 28.7 µM
Procedure, shortened: as §1

CRL-7250 = normal cell line; assay: Cytotoxic Profiling of Annotated Libraries Using Quantitative High-Throughput Screening (AID 1296008); details: Five cell lines viability, CellTiter-Glo ATP luminescence, 48-72 h; max response: stronger effect = lower value; also: potency is read from the fitted curve at half-maximal effect; as to max response: % is scaled to controls: 0 for no effect and ±100 for the full control effect
Procedure, shortened: (§2)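 Cytotoxicity was measured as CellTiter-Glo ATP luminescence, read after 10 min at room temperature. Compound treatment of the cells lasted 48 or 72 hr at 37 degrees Celsius in a qHTS format.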

HEK293 = assay: as above; details: Five cell lines viability, CellTiter-Glo ATP luminescence, 48-72 h; max response: stronger effect = lower value
Procedure, shortened: as §2

HaCat [1] = assay: as above; details: Five cell lines viability, CellTiter-Glo ATP luminescence, 48-72 h; max response: stronger effect = lower value
Procedure, shortened: as §2

NIH3T3 = assay: as above; details: Five cell lines viability, CellTiter-Glo ATP luminescence, 48-72 h; max response: stronger effect = lower value
Procedure, shortened: as §2

HACAT [2] = assay: qHTS assay to identify novel small-molecules to repurpose for Merkel cell carcinoma treatment (AID 1296009); details: MCC and control cell lines, CellTiter-Glo viability, 72 h; series mostly up to 44.8 µM
Procedure, shortened: (§3)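 72 hr, 37 degree celsius; NPC 8-pt / MIPE 11-pt dose response; compound pinned in DMSO; CellTiter-Glo, 10 min RT, luminescence; normalized to no-cell and DMSO controls.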

HEK293T = assay: as above; details: MCC and control cell lines, CellTiter-Glo viability, 72 h; at 44.8 µM (top of the series) unless noted
Procedure, shortened: as §3

MCC-13 = assay: as above; details: MCC and control cell lines, CellTiter-Glo viability, 72 h; series mostly up to 46 µM
Procedure, shortened: as §3

MCC-26 = assay: as above; details: MCC and control cell lines, CellTiter-Glo viability, 72 h; series mostly up to 46 µM
Procedure, shortened: as §3

KB-3-1 = assay: Cytotoxic Profiling of Annotated Libraries Using Quantitative High-Throughput Screening (AID 1296008); details: Five cell lines viability, CellTiter-Glo ATP luminescence, 48-72 h; max response: stronger effect = lower value; also: potency is read from the fitted curve at half-maximal effect; as to max response: % is scaled to controls: 0 for no effect and ±100 for the full control effect
Procedure, shortened: as §2

TAB109 = assay: qHTS profiling for inhibitors of Plasmodium falciparum proliferation (AID 504749); also: potency is read from the fitted curve at half-maximal effect; details: P. falciparum in erythrocytes, SYBR Green DNA, 72 h; series mostly up to 28.7 µM
Procedure, shortened: as §1
Also: nearly all actives have a fitted effect of over 60% in size.

Cc1ccc(C(=O)Nc2ccc(S(=O)(=O)O)c3cc(S(=O)(=O)O)cc(S(=O)(=O)O)c23)cc1NC(=O)c1cccc(NC(=O)Nc2cccc(C(=O)Nc3cc(C(=O)Nc4ccc(S(=O)(=O)O)c5cc(S(=O)(=O)O)cc(S(=O)(=O)O)c45)ccc3C)c2)c1
inactive: Potency (P93_24) | Potency (P94_40) | Potency (PAD) | Potency (PC15) | Potency (PC26) | Potency (PC49) | Potency (SC27B) | Potency (TAB113) | Potency (TAB165) | Potency (W2) | max response (CRL-7250) 0.897% | outcome (HEK293) | outcome (HaCat [1]) | max response (NIH3T3) -7.7% | outcome (NIH3T3) | outcome (HACAT [2]) | outcome (HEK293T) | Potency (MCC-13) | Potency (MCC-26)

C[C@@H]1CC(=O)NN=C1c1ccc(NN=C(C#N)C#N)cc1
active: Potency (HaCat [1]) 18.7 µM
inactive: outcome (CRL-7250) | max response (HaCat [1]) -5.36% and -8.18% | max response (KB-3-1) -4.37% | Potency (MCC-13) | Potency (MCC-26)

O=C(Nc1ccc([N+](=O)[O-])cc1Cl)c1cc(Cl)ccc1O
active: Potency (PAD) 0.631 µM | Potency (SC27B) 0.631 µM | Potency (TAB113) 0.708 µM | Potency (TAB165) 0.355 µM | Potency (W2) 0.953 µM
inactive: Potency (PC26) | Potency (PC49) | Potency (MCC-26)

Nc1c2c(nc3ccccc13)CCCC2
active: Potency (PC15) 12.6 µM | Potency (TAB109) 8.91 µM | Potency (HaCat [1]) 26.4 µM
inactive: Potency (PC49) | Potency (SC27B) | Potency (TAB113) | outcome (CRL-7250) | outcome (HaCat [1]) | outcome (NIH3T3) | outcome (HACAT [2]) | Potency (MCC-13) | Potency (MCC-26)

CC(COc1ccccc1)N(CCCl)Cc1ccccc1 (centres undefined)
inactive: Potency (PAD) | Potency (PC15) | Potency (PC49)
active: Potency (W2) 6.01 µM
